Source: PubChem BioAssay AID686979 (National Center for Advancing Translational Sciences (NCATS), 2013)
The whole screen tested about 420,000 compounds, of which about 50,000 (12%) were called active. Inconclusive results (about 26%) are left out. The entries come from a sample that favours actives as a whole. Unmarked numbers belong to inactive results. Calls come from the whole dose curve; as a rule, active = well fitted inhibition curve with a large enough effect; inconclusive = small, poorly fitted or top-dose-only effect; inactive = flat fitted curve, though single readings scatter.

Test: qHTS for Inhibitors of human tyrosyl-DNA phosphodiesterase 1 (TDP1): qHTS in cells in presence of CPT; note: nearly all actives have a fitted effect of over 55% in size
Conditions: chicken DT40 Tdp1-/-;hTDP1 cells + 20 nM CPT, ATP luminescence, 48 h; series mostly up to 46.2 µM; activity change, negative = growth inhibition: at the top concentration
Method in brief: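 Cell growth measured by CellTiter-Glo luminescence after a minimum 48 h, 37 C compound exposure with 20 nM CPT in Tdp1-knockout DT40 cells stably expressing hTDP1, seeded 400/well; qHTS titration format.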
% is set by controls: 0 for no effect and ±100 for the full control effect; potency is the fitted concentration of half-maximal effect.

SMILES | activity change, negative = growth inhibition | Potency
CCS(=O)(=O)N1CCC(N2CCN(c3ccccc3)CC2)CC1 | 3.97% | 
O=C(Nc1ccc(NC(=O)c2ccccc2F)cc1)c1ccccc1F | -12.9% | 
Cc1ccc(NS(=O)(=O)c2ccc(N/N=C/c3ccccc3OCC(=O)O)c([N+](=O)[O-])c2)c(C)c1 | 1.01% | 
O=C(C1CCC1)N1CCN(S(=O)(=O)c2ccc([N+](=O)[O-])cc2)CC1 | -20.9% | 
CC(C)CC(=O)NC(=S)Nc1cc(C(=O)O)ccc1Cl | -1.14% | 
CCCN(C(=O)CSc1nnc(N)s1)c1c(N)n(Cc2ccccc2)c(=O)[nH]c1=O | 9.05% | 
COC(=O)c1ccc2c(c1)S(=O)(=O)NC2C (configuration not stated) | 7.67% | 
Cc1cc(NC(=O)CSc2ncc(C(F)(F)F)cc2Cl)no1 | 2.58% | 
CCCS(=O)(=O)NC(=O)C1(C)CCCN(C(=O)c2ccnc(Cl)c2)C1 (configuration not stated) | -7.91% | 
CCC(C(=O)Nc1cccc(-c2nc3cccnc3s2)c1C)c1ccccc1 (configuration not stated) |  | 20.6 µM (active)
CC(C)(C)c1ccc(C(=O)NCC(c2ccco2)S(=O)(=O)c2ccc(F)cc2)cc1 (configuration not stated) |  | 20.6 µM (active)
O=C1NC[C@@H](CCCCN2CCN(CCc3ccc(O)cc3)C(=O)C2=O)N(CC2CCCCC2)C1=O | 1.35% | 
Cc1nn(Cc2ccc(F)cc2)c(C)c1NC(=O)c1cc(CC(C)C)on1 |  | 20.6 µM (active)
O=C(c1cccc(Br)c1)N1CCN(C2=NS(=O)(=O)c3ccccc32)CC1 | 3.46% | 
COc1ccc(C2(Nc3cccc(F)c3)C(=O)c3ccccc3C2=O)cc1 | 5.75% | 
O=C(COC(=O)c1ccc2c(c1)OCCO2)NCc1ccccc1Cl | 11.6% | 
COc1ccc2c(C(=O)c3ccc(C)cc3)n(CCC(N)=O)[n+]([O-])c2c1 | -8.64% | 
CCCCn1c(SCC(=O)NCCc2ccc(OC)c(OC)c2)nc2c1c(=O)n(C)c(=O)n2C | 1.15% | 
COC(=O)c1ccc(Nc2ncnc3sccc23)cc1 | -7.33% | 
CCCOC(=O)c1cc2ccccc2oc1=O | -2.05% | 
Cc1ccc(Oc2cc(NC(=O)CCCn3nc(C)c([N+](=O)[O-])c3C)cc([N+](=O)[O-])c2)cc1 |  | 16.4 µM (active)
N#Cc1ccc(C(=O)OCC(=O)NC(=O)NC2CCCCC2)cc1 | -7.73% | 
Nc1cc(N)nc(SCc2ccc(Cl)cc2)n1 | 7.24% | 

SMILES | activity change, negative = growth inhibition | Potency
C[C@H](NC(=O)C1CC(=O)N(c2ccc3c(c2)OCO3)C1)C(=O)NCc1ccco1 (some centres not stated) | 5.48% | 
Cc1ccc(N2CC(C(=O)Nc3ccc(S(=O)(=O)N4CCCC4)cc3)CC2=O)cc1C (configuration not stated) | -24.4% | 
O=C(CN1C(=O)NC2(CCCCCCC2)C1=O)NCc1ccc(F)cc1 |  | 16.4 µM (active)
Cc1nc(COc2cc3oc(=O)cc(C)c3cc2Cl)cs1 | 2.52% | 
O=C(O)CN1c2cccc3cccc(c23)S1(=O)=O | 8.65% | 
O=C(Cn1c(=O)n(Cc2ccco2)c(=O)c2ccccc21)NCC1CCCO1 (configuration not stated) | -6.65% | 
COc1cc(=O)n2c(c1C(=O)NCc1ccco1)CCN(Cc1ccccc1)CC2 | 13.5% [at 9.04 µM] | 
COc1ccc(CNC(=O)COC(=O)CCS(=O)(=O)c2ccc(C)cc2)cc1OC | 4.42% | 
CC1(C2CC2)NC(=O)N(CC(=O)N2CCN(c3ccccc3F)CC2)C1=O (configuration not stated) | -21.8% | 
COC(=O)Cc1cnc(NC(=O)CSc2nc(C(C)C)cc(=O)[nH]2)s1 | 13.8% | 
COc1ccc(N(CC(=O)Nc2cc(OC)cc(OC)c2)S(=O)(=O)c2c(C)n[nH]c2C)cc1 | -29.6% | 
CCCCCC(O)(CCN1CCCCC1)c1ccccc1 (configuration not stated) | -22.8% | 
COC(OC)c1ccnc(SCc2ccccc2Cl)n1 | 13.7% | 
O=C(N/N=C/c1c[nH]c2ccccc12)c1ccccc1O | 11.7% | 
O=C(CSc1nnc(-c2ccco2)n1Cc1ccccc1)NC(=O)NCc1ccco1 | -15.2% | 
O=C(O)c1ccc(/C=C2\SC(=S)N(NC(=O)c3ccc(Br)cc3)C2=O)cc1 | -6.8% | 
Cc1ccc2c(c1)N(CC(=O)N1CCC(O)CC1)C(=O)CO2 | 2.52% | 
COc1ccccc1CNC(=O)CCCN1C(=O)NC2(CCCC2)C1=O | -16.4% | 
O=C(CSc1ncn[nH]1)Nc1nc2c(F)c(F)c(F)cc2s1 | -10.6% | 
COc1cccc(Nc2nc3ccccc3c3nncn23)c1 |  | 16.4 µM (active)
CC(=O)O[C@H]1CC[C@@]2(C)C(=CC[C@@H]3[C@@H]2CC[C@]2(C)C(c4cccnc4)=CC[C@@H]32)C1 | -11.4% | 
O=C(NCCc1ccc(Cl)cc1)c1ccc2c(c1)N(Cc1ccc(F)cc1)C(=O)CS2 |  | 20.6 µM (active)
C/C(=N\NC(=O)NC1CCCCC1)c1ccc(OC(F)F)cc1OC(F)F |  | 23.1 µM (active)

SMILES | activity change, negative = growth inhibition | Potency
Cc1cccc(C)c1N1C(=O)CN(Cc2ccccc2)C1=S | -6.5% | 
COc1ccc(CNC(=O)CCC(=O)Nc2nnc(C(C)C)s2)cc1 | 2.44% | 
O=C(CNC(=O)c1ccc(F)cc1)c1ccccc1 | 1.2% | 
COc1cc(NC(=O)c2noc3c2CSc2ccccc2-3)cc(OC)c1OC |  | 9.2 µM (active)
CCn1ccnc1CN(C)C(=O)c1ccc2nc(Cc3ccc(OC)cc3)oc2c1 | -18.1% | 
C[C@@H]1CC[C@]2(O[C@@H](CCO)C[C@H](O)[C@H]2O)O1 | -8.7% | 
N#Cc1nc(-c2ccc(OCc3ccccc3)cc2)oc1NCCCN1CCOCC1 |  | 20.6 µM (active)
COc1cc(C#Cc2ccc3cc(CCCO)oc(=O)c3c2)cc(OC)c1 |  | 0.651 µM (active)
CCCNC(=O)C1CC(=O)N(c2ccc(OCc3ccccc3)cc2)C1 (configuration not stated) | -20.5% | 
CCOc1ccc(OCc2ccc(C(=O)N(C)c3ccccc3)o2)cc1 | -3.27% | 
COc1cccc(CNC(=O)C2CCCN(c3ncnc4c3nc3n4CCCCC3)C2)c1 (configuration not stated) |  | 23.1 µM (active)
COc1ccc(N(CC(=O)N/N=C/c2cccc3c2OCCO3)S(=O)(=O)c2ccc(NC(C)=O)cc2)cc1 | 1.44% | 
Cc1cccc(-n2nc3c(c2NC(=O)c2ccc(Br)o2)CSC3)c1C | -18.8% | 
O=C(NCc1ccccc1)C1CNCC(C(=O)NCc2ccccc2)C1 (configuration not stated) | -5.56% | 
COc1ccc(OCCCC(=O)NCCc2ccccc2)cc1 | -3.96% | 
Cc1ccc(C(=O)Cc2nnc(C)s2)cc1 | -7.05% | 
S=c1[nH]nc(-c2ccco2)n1/N=C/c1ccccc1 | 2.71% | 
COCCn1c(SCC(=O)Nc2nc(C)cs2)nnc1C(C)C | -14.4% | 
COCCCNS(=O)(=O)c1cccc(S(=O)(=O)c2cccc(S(=O)(=O)NCCCOC)c2)c1 | -26.2% | 
CC(C)OCCCNC(=O)c1ccc(C2SCC(=O)N2Cc2ccco2)cc1 (configuration not stated) | -1.03% | 
CCC1(c2ccccc2)NC(=O)N(CC(=O)Nc2ccccc2C(=O)NC2CCCC2)C1=O (configuration not stated) | -29.4% | 
